Sampled rows, rich in hits. Any-hit rate of the full collection: about 19%.
uPA generation = cell surface uPA generation inhibition. cell surface uPA generation assay, qHTS. Potency, µM (series often up to 38.3 µM), inactives show at the highest dose activity change, negative = inhibition, usual class: inhibitors. 330,000 tested, 0.31% active. AID 540303; active = well fitted inhibition curve with a large enough effect; inconclusive = small, poorly fitted or top-dose-only effect; inactive = no such curve, though single readings can be large or run the other way; tested in mouse RAW 264.7 cells; note: potency is the fitted concentration of half-maximal effect; nearly all actives have a fitted effect of over 55% in size
IL-1B inflam inh = inhibitors of inflammasome signaling (IL-1 beta secretion). 360,000 tested, 4.7% active. THP-1 LPS/ATP IL-1B secretion, AlphaLISA, 16 h; hits give low values. activity change, % at 57.5 µM. AID 743279; in the data active = activity change below about -50%; inconclusive = mostly about -30% to -49%
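Secreted IL-1B measured by AlphaLISA bead assay after 16 h compound exposure of THP-1 cells; compounds (final up to 57.5 uM) added 1 h before LPS (250 ng/mL) and ATP (1.25 mM) stimulation; lower signal means less secretion.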
HT1080NT lethal = kills 2HG-producing HT-1080-NT fibrosarcoma cells | HT-1080-NT fibrosarcoma viability, CellTiter-Glo ATP luminescence, 48 h | Potency, µM (doses to about 46.1 µM), for the others: at the top dose activity, negative = less viability, hits mostly cytotoxic | 360,000 tested, 1.6% active;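 note: NT is the 2HG producing partner of a matched IDH1 knockdown line; potency is the fitted concentration of half-maximal effect; 0% = DMSO-treated cells and -100% = media-only wells without cells; nearly all actives have a fitted effect of over 55% in size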
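HT-1080-NT; 750 cells/well; 5% FBS RPMI; 48 h compound, 37 degrees C; CellTiter-Glo luminescence; curve fitting and curve-class assignment.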
DT40 TDP1 CPT = growth inhibition of DT40 Tdp1-/-;hTDP1 cells with camptothecin (screen for TDP1 inhibitors); chicken DT40 Tdp1-/-;hTDP1 cells + 20 nM CPT, ATP luminescence, 48 h; Potency, µM (doses to about 46.2 µM), inactives show at the highest dose activity change, negative = growth inhibition, hits mostly inhibitors; 420,000 tested, 12% active; AID 686979; note: potency is the fitted concentration of half-maximal effect; nearly all actives have a fitted effect of over 55% in size
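Chicken DT40 Tdp1-/- cells complemented with human TDP1, 400 cells/well, exposed to compounds plus 20 nM camptothecin for at least 48 h at 37 C; viability read as ATP content by CellTiter-Glo luminescence.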
HT1080 IDH1KD tx = toxicity to HT-1080 IDH1 knockdown cells (counter line) | HT-1080 IDH1 knockdown viability, ATP luminescence, 48 h | 360,000 tested, 2% active | Potency, µM (top dose mostly 46.1 µM), inactives show at the highest dose activity, negative = toxicity, actives largely listed as cytotoxic | AID 686971;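 note: potency is the fitted concentration of half-maximal effect; 0% = DMSO wells and -100% = cell-free medium wells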
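IDH1KD HT-1080 cells, 750/well, RPMI + 5% FBS; compound pinned after 2 h settling; 48 h, 37 °C; CellTiter-Glo luminescence; % activity normalised to DMSO and no-cell wells; curves fitted, classed by r2 and efficacy.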
DT40 TDP1 no CPT = qHTS for Inhibitors of human tyrosyl-DNA phosphodiesterase 1 (TDP1): qHTS in cells in absence of CPT; DT40 Tdp1-/- hTDP1 cells, no CPT, ATP luminescence, 48 h; Potency, µM (top dose mostly 46.2 µM), without a hit: top-dose activity change, negative = growth inhibition, hits mostly inhibitors; 420,000 tested, 15% active; AID 686978, 2013; note: potency is the fitted concentration of half-maximal effect; nearly all actives have a fitted effect of over 55% in size
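Readout: luminescence from CellTiter-Glo after 30 min in the dark at RT. Cells: DT40 Tdp1-/- with stable hTDP1, 400/well. Exposure: compounds alone, ≥48 hr, 37 °C.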
* marks the source's active call; other numbers are inactive results; u = inconclusive; x = no result shown; [ ] = another dose, or the depositor's remark. Unless noted, calls come from the whole dose curve; as a rule, active = well fitted curve in the direction sought with a large enough effect; inconclusive = small, poorly fitted or top-dose-only effect, or another doubt; inactive = no such curve, though single readings can be large; an effect the other way counts as inactive or inconclusive. Unless noted, % is set by controls: 0 for no effect and ±100 for the full control effect.

SMILES	uPA generation	IL-1B inflam inh	HT1080NT lethal	DT40 TDP1 CPT	HT1080 IDH1KD tx	DT40 TDP1 no CPT
O=C(Nc1ccccc1)C1=C[C@H](c2coc3ccccc3c2=O)C[C@H](OCCCCO)O1	1%	-1	-2%	u	-16%	u
COc1ccc(C2c3c(-c4c(C)cc(C)cc4O)n[nH]c3C(=O)N2Cc2ccco2)cc1 (configuration not stated)	x	x	x	15µM*	x	16µM*
O=C(CCCn1c(=O)c2ccccc2n(CC(=O)Nc2cccc(Cl)c2)c1=O)NCc1ccc2c(c1)OCO2	x	x	x	u	x	15µM*
CCOc1ccc(Cc2n[nH]c(=S)n2Cc2ccccc2)cc1	-10%	-9	-4%	u	-20%	16µM*
CCN(CC)CCOC(=O)c1ccc(NC(=O)CCCN2C(=O)S/C(=C/c3ccc(OC)cc3)C2=S)cc1	-12%	-69*	u	u	12µM*	21µM*
CC(=O)O[C@@]1(C(C)=O)CCC2C3C=C(C)C4=CC(=O)CCC4(C)C3CCC21C (some centres not stated)	x	x	x	-6%	x	-15%
COc1cccc(C(=O)/C=C/c2ccc(OCC#N)c(OC)c2)c1	-9%	-102*	u	21µM*	u	13µM*
CC(C)(C)C(=O)CSc1n[nH]c(-c2ccccc2)n1	x	x	x	-25%	x	u
Cc1cccc(-c2c3c(=O)n(C)c(=O)n(C)c3cn2-c2ccccc2O)c1	-6%	28	-19%	u	-17%	-22%
Cc1c(C(=O)NCC2COc3ccccc3O2)oc2ccc(S(=O)(=O)N(C)C3CCCCC3)cc12 (configuration not stated)	4%	-9	-17%	u	-1%	15µM*
O=C1C2CCCN2C(c2ccco2)N1c1ccc(F)cc1 (configuration not stated)	-8%	16	6%	4%	-9%	-1%
COc1ccc(/C=C/C(=O)Oc2cccc(/C=N/NC(=O)COc3c(C)cccc3C)c2)cc1	-4%	1	-20%	21µM*	-21%	15µM*
COc1ccc(CCNc2ncnc3c2nnn3Cc2ccccc2)cc1OC	6%	-11	-12%	23µM*	-1%	u
CCn1c(=O)c2cc(C(=O)NCCCN3CCC(C)CC3)sc2c2ccccc21	x	x	x	23µM*	x	18µM*
Cc1ccc(NC(=O)Nc2cnccn2)cc1	0%	-2	24%	-18%	4%	18%
CC(C)(C)C(=O)/C=C/Nc1ccccc1O	x	0	u	12µM*	13µM*	13µM*
CC1CN(C(=O)N2c3ccccc3Sc3ccccc32)C(C)CC1=O (configuration not stated)	4%	0	-26%	u	u	u
Cc1cccc(N2CCN(C(=O)c3cn(C)c(=O)c4c3c3ccccc3n4C)CC2)c1C	x	u	u	22µM*	18µM*	22µM*
COC(=O)C1CCN(Cc2cn(Cc3ccccc3)nc2-c2cc3ccccc3o2)CC1	-12%	-17	-10%	u	-8%	26µM*
NC(=O)c1c(NC(=O)CS(=O)(=O)c2ccc(Cl)cc2)sc2c1CCCCC2	x	x	x	23µM*	x	16µM*
Cc1ccc(C2CC(c3ccccc3)=NN2c2ccc(S(N)(=O)=O)cc2)cc1 (configuration not stated)	x	u	u	29µM*	u	u
CCCOC(=O)c1cccc(NC(=O)c2cccnc2)c1	-2%	-5	-1%	9.2µM*	3%	5.8µM*
Cc1ccc(S(=O)(=O)NCc2ccc(C(=O)NCCCN3CCC(Cc4ccccc4)CC3)cc2)cc1	x	-65*	u	6%	u	-7%
O=C(Nc1cc(Cl)ccc1N1CCOCC1)c1ccco1	-1%	u	17%	1%	0%	-9%
COCCn1c(-c2ccc(OC)cc2)nc2oc3cc(OC)ccc3c(=O)c2c1=O	x	31	24%	-27%	5%	-18%
O=C(Cc1ccc(Cl)cc1)Nc1ccccc1C(=O)N1CCCCC1	3%	4	-3%	2%	-3%	-7%
